Among the data in ChEMBL document CHEMBL3433997, “St. Jude Leishmania screening dataset” (2016) are inhibition values, retold here.

Type in all cases: functional
The target of experiment [1] is Solute carrier family 2, facilitated glucose transporter member 1 (Homo sapiens) (UniProt P11166). The experiment is described as follows: ST_JUDE_LEISH: Cytotoxicity at 2uM final concentration against transgenic Leishmania Mexicana promastigotes LmGLUT1 that are glucose transport deficient and complemented with the human glucose transporter GLUT1. Activity is measured by DNA content using SYBR green in vitro.
Solute carrier family 2, facilitated glucose transporter member 1 (Homo sapiens), sequence (P11166 whole entry): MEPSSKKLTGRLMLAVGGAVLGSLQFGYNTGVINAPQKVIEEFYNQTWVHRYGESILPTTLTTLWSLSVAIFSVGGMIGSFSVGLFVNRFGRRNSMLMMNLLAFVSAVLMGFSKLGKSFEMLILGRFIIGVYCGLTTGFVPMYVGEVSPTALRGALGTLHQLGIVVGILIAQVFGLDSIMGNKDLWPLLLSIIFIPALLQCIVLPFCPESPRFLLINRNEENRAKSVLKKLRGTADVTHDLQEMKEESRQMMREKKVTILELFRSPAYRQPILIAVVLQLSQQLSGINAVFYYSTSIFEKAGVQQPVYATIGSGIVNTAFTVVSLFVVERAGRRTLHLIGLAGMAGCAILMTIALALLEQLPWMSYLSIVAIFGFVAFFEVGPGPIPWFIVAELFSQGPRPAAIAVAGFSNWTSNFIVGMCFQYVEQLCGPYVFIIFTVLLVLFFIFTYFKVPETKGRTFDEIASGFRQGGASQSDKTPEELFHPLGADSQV

The target of experiment [2] is Hexose transporter 1 (Plasmodium falciparum) (UniProt O97467). The experiment is described as follows: ST_JUDE_LEISH: Cytotoxicity at 2uM final concentration against transgenic Leishmania Mexicana promastigotes LmPfHT that are glucose transport deficient and complemented with the Plasmodium falciparum hexose transporter. Activity is measured by DNA content using SYBR green in vitro.

Experiment [3] concerns the target Glucose transporter (Leishmania mexicana) (UniProt O61059). The experiment is described as follows: ST_JUDE_LEISH: Cytotoxicity at 2uM final concentration against transgenic Leishmania Mexicana promastigotes LmGT2 that are glucose transport deficient and complemented with the L. Mexicana glucose transporter 2. Activity is measured by DNA content using SYBR green in vitro.

On to `CN(Cc1cccc(O)c1)C1CCN(c2cc(NC(=O)c3ccc(F)cc3)ccn2)C1` (stereo not given), for which the values for the inhibition in experiment [1], in experiment [2] and in experiment [3] were 1.94%, 2.9% and 3.61%, respectively.
For `Cn1nccc1C(=O)NCCNCc1cccc(-c2cccc(-c3nc4cc(C(F)(F)F)ccc4[nH]3)c2)c1`, in that order: 2.84%, 1.83% and 0.31%.
On to `COc1ccc(C(=O)N2CCc3cc4nccc(N5CCN6CCC[C@H]6C5)c4cc32)cc1`, for which the inhibition (in general, the relative decrease from the control value, in per cent) came out at 2.59% in experiment [1], 3.64% in experiment [2] and 4.3% in experiment [3].
In the case of `Cc1cc(N/N=C/c2cccc([N+](=O)[O-])c2)c2ccc(F)cc2n1`, the inhibition in experiment [1] was 3.46%; in experiment [2], 2.8%; in experiment [3], 0.94%.
For `Cc1cccc(C(=O)Nc2ccnc(N3CCC(N(C)Cc4cccc(O)c4)CC3)c2)c1`, in that order: 2.07%, 1.88% and 3.02%.
In the case of `O=C(Nc1ccccc1)Nc1cccc(-c2ccc(-c3nc4cc(C(F)(F)F)ccc4[nH]3)cc2)c1`, the inhibition in experiment [1] was 4.43%; in experiment [2], 4.53%; in experiment [3] it was 5.45%.
For `N#Cc1ccc2[nH]c(-c3cc(-c4cccc(F)c4)cnc3N)nc2c1`, in that order: 6.56%, 7.71% and 3.77%.
For the compound `Cc1cc(C2CCN(CCCCNC(=O)c3ccc(-c4ccc(C(F)(F)F)cc4)cc3)CC2)c(C)cc1OCC(N)=O`, the inhibition in experiment [1] is 0.54%; in experiment [2], 1.14%; in experiment [3], 0.73%.
`CCC[C@@H]([C@@H](CC1CCCCC1)C(=O)N[C@H](C(=O)Nc1nccs1)[C@@H](C)OCc1ccccc1)N(O)C=O`: the inhibition in experiment [1] was found to be 6.17%; in experiment [2] it was 3.62%; in experiment [3] it was 2.53%.
Consider `CCn1c(-c2nonc2N)nc2c(-c3cccc(NC(=O)Nc4ccccc4Cl)c3)ncc(OCCCN)c21`, for which the inhibition was -1.06% in experiment [1], -1.1% in experiment [2] and -0.34% in experiment [3].
With `COc1ccc(Oc2ccc(-c3c(C)[nH]c(C)c(Cl)c3=O)cc2)cc1`, the inhibition in experiment [1] was found to be 2.75%; in experiment [2] it was 3.46%; in experiment [3], 2.72%.
On to `NC1CCN(c2nc(NCCCc3ccc(O)cc3)nc(NCc3cccc4ccccc34)n2)CC1`, for which the figures for the inhibition in experiment [1], in experiment [2] and in experiment [3] were 0.21%, -3.11% and 2.63%, respectively.
Turning to `COc1cc(C=NN=c2cc(C)[nH]c3ccccc23)cc(OC)c1OC`, the inhibition in experiment [1] was found to be 3.56%; in experiment [2], 4.95%; in experiment [3] it was 1.6%.
Taken in the same sequence, the figures for `CCOC(=O)C(=CNc1ccc(Cc2cnc(N)nc2N)cc1CC)C(=O)OCC` were 2.65%, 2.16% and -3.12%.
For `CCc1n[nH]c(C(=O)Nc2cccc(N3CCCC3)c2)c1C`, in that order: 0.38%, 1.73% and -1.36%.
For `CCCC1N=C(N)N=C(N)N1c1cccc([N+](=O)[O-])c1` (stereo not given), in that order: 1.33%, -0.09% and 0.75%.
As for `CC(C)CNCc1cccc(-c2cccc(CN(CCN(C)C)C(=O)NCCc3ccccc3)c2)c1`, the inhibition was -1.09% in experiment [1], -0.75% in experiment [2] and -4.18% in experiment [3].
Taken in the same sequence, the figures for `NC(=O)c1sc(-n2cnc3ccc(OCC4CCNCC4)cc32)cc1OCc1ccccc1C(F)(F)F` were 0.4%, -0.16% and 0.31%.
Regarding `O=C(Nc1ccc(OC2CCN(Cc3ccc(F)cc3)C2)c(Cl)c1)c1ccoc1` (stereo not given), the inhibition came out at 0.67% in experiment [1], 1.54% in experiment [2] and 0.61% in experiment [3].
On to `CC1CCCN(S(=O)(=O)c2ccc(NC(=O)c3cc(-c4ccccc4O)n[nH]3)cc2)C1` (stereo not given), for which the inhibition in experiment [1] amounted to 1.49%; in experiment [2], 3.54%; in experiment [3], 0.62%.
For `O=C(CSc1nc(-c2ccccc2Cl)ns1)Nc1ccc2c(c1)OCO2`, in that order: -0.52%, -0.45% and -1.67%.
For the compound `Cc1cc(C2CCN(CCCCNC(=O)c3ccc(-c4ccc(C(F)(F)F)cc4)cc3)CC2)c(C)cc1OCCOC1CCCCO1` (stereo not given), the inhibition in experiment [1] was 1.45%; in experiment [2] it was -0.6%; in experiment [3], 2.21%.
As to `Nc1nccc2ccc(-c3ccncc3)cc12`, the inhibition in experiment [1] was found to be 5.87%; in experiment [2], 7.14%; in experiment [3] it was 6.25%.
In the case of `CCc1ccc(NC(=O)c2ccc(CN3CCCN(Cc4cccc(Cl)c4)CC3)cc2)cc1`, the inhibition is 1.47% in experiment [1], 2.69% in experiment [2] and 2.29% in experiment [3].
For `CC(C)(C)NC(=O)C(c1ccc(F)cc1)N(C(=O)c1ccc(CN2CCOCC2)o1)c1ccc(C2CCCCC2)cc1` (stereo not given), in that order: 2.43%, 2.31% and 0.51%.
Regarding `OCCN1CCN(Cc2ccc(-c3cccc(-c4nc5ccccc5[nH]4)c3)cc2)CC1`, the inhibition in experiment [1] is -1.4%; in experiment [2] it was -2.88%; in experiment [3], -1.5%.
Regarding `CN1CCC[C@@H](Oc2cc3c(cc2Br)CCN3C(=O)Nc2ccc(-c3ccncc3)c(Cl)c2)C1`, the inhibition in experiment [1] was found to be 2.29%; in experiment [2] it was 2.77%; in experiment [3], 0.42%.
Turning to `Cc1cc(C2CCN(CCCCNC(=O)c3ccc(NC(=O)c4ccc(Cl)cc4)cc3)CC2)c(C)cc1OC(C)C`, the inhibition in experiment [1] is -1.59%; in experiment [2], -1.19%; in experiment [3] it was -1.68%.
For the compound `COc1ccc2c(c1)S(=O)(=O)N=C(N1CCCC1c1ccc(Cl)c(Cl)c1)N2C` (stereo not given), the inhibition in experiment [1] is -1.4%; in experiment [2] it was -0.89%; in experiment [3], -1.05%.
Consider `O=S(=O)(Nc1cccc(CCN2CCCCC2CCN2CCCC2)c1)c1ccc2ccccc2c1` (stereo not given), for which the inhibition is 0.63% in experiment [1], -0.31% in experiment [2] and -3.3% in experiment [3].
Take `Cc1ccc(CCNCC(O)c2cccc(C(F)(F)F)c2)cc1` (stereo not given): the inhibition was 0.25% in experiment [1], 1.08% in experiment [2] and 1.78% in experiment [3].
As for `Fc1ccc2[nH]c(-c3ccc(-c4ccc(CNCc5cnn(-c6ccccc6)n5)cc4)cc3)nc2c1`, the inhibition was 1.68% in experiment [1], -1.57% in experiment [2] and -1.56% in experiment [3].
On to `COc1ccc2nccc([C@@H](O)CN3CCC(NCc4nc5c(cc4F)SCC(=O)N5)C(F)C3)c2c1` (stereo not given in full), for which the inhibition came out at 5.83% in experiment [1], 3.21% in experiment [2] and 4.51% in experiment [3].
For `Nc1nc(N)c2c(ccc3c2ccn3Cc2ccccn2)n1`, the inhibition in experiment [1] stood at 86.5%; in experiment [2], 92%; in experiment [3] it was 78%.
For `COc1ccc(C2C(C(=O)Nc3ccc(C)cc3Br)c3ccccc3C(=O)N2C)cc1` (stereo not given), the inhibition in experiment [1] came out at 3.32%; in experiment [2] it was 2.08%; in experiment [3] it was 0.83%.
